From PubChem BioAssay AID624351 (Southern Research Specialized Biocontainment Screening …, 2012) come the findings set out here.

Screen size: about 2,400 compounds; about 1,400 (58%) were called active.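 How the source made its calls: active means inhibition of 30% or more at any tested dose; inconclusive means primary hits over the limit that were never retested; inactive means the rest.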 The set was probably picked from earlier hits. The list shows a part of the results.

The test is described as follows: ADP Hunter readout inhibition without MgcRacGAP – biochemical, coupled enzyme counter-screen, artefact control for MgcRacGAP inhibitor project, dose response (AID 624351).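 Further: signal is the ADP detection kit reading of free GDP without any GAP enzyme.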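 On inhibition: 0% = median positive control wells and 100% = median negative control wells.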 The conditions noted are these: fluorescence, no MgcRacGAP; series mostly up to 80 µM; inhibition: at the top concentration.
Turning to `CCOC(=O)C1CCN(Cc2cccc(Oc3ccccc3)c2)CC1`, the “inhibition” value is 11.4% (inactive). The same measure, in the same setting: to `CC(=O)C1=C(O)C(=O)N(c2ccc(O)cc2)C1c1ccccc1[N+](=O)[O-]` (stereo not given) belongs 22.4% (inactive). Regarding `CCC1(c2ccccc2)NC(=O)N(CC(=O)Nc2ccc(N3CCCC3)cc2C)C1=O` (stereo not given), the “inhibition” value was 27.8% (inactive). Regarding `Cc1nc2ncccn2c1-c1csc(Nc2ccc(O)cc2)n1`, the IC50 was 11.1 µM (active).

For `O=[N+]([O-])c1cccc(S(=O)(=O)N/N=C/c2ccc(O)cc2)c1`, the IC50 is 45.2 µM (active). With `CCOc1cc(C=NNC(=O)c2cccc(S(=O)(=O)N3CCCC3)c2)ccc1O`, the IC50 is 32.6 µM (active).

Consider `Cc1ccc(OCCN2CCN(C)CC2)c([N+](=O)[O-])c1`, for which the “inhibition” value is 19.3% (inactive). On the same count and under the same terms, to `CC1(C)CC(=O)C2=C(C1)OC1=C(C(=O)CC(C)(C)C1)C2c1ccc(O)cc1O` belongs 5.54% (inactive). Consider `CCOc1cc(-c2nc3ccccc3s2)ccc1O`, for which the IC50 is 48.6 µM (active).

As for `Cc1nc2ccc(C(=O)Nc3ccc(N(C)C)cc3)cc2s1`, the IC50 was 58.9 µM (active).

For `CC(=O)N1CCN(c2ccc(NCc3ccc(Br)o3)cc2)CC1`, the IC50 is 12.4 µM (active). With `COc1cc(/C=N/N=C2/C(=O)Nc3ccccc32)cc(OC)c1O`, the IC50 was 59.2 µM (active). In the case of `O=C1C(Nc2ccc(O)cc2)=C/C(=N/S(=O)(=O)c2cccs2)c2ccccc21`, the IC50 is 50.8 µM (active). As for `O=C(C1=C(O)C(=O)N(c2nc3ccc(Cl)cc3s2)C1c1ccco1)c1ccco1` (stereo not given), the “inhibition” value is 4.28% (inactive). As for `Cc1nc2ccc(-c3nc4ccc(N)cc4[nH]3)cc2[nH]1`, the IC50 is 58.5 µM (active). Same read-out and setting: the value for `O=C(CNC(=O)C1COc2ccccc2O1)N/N=C/c1ccc(O)cc1O` (stereo not given) was 66.8 µM (active); that for `O=C(CCn1cnc2ccccc21)N/N=C/c1ccc(O)cc1` was 57.4 µM (active). With `CCCCNc1nc(=S)[nH]c2cc(OC)c(OC)cc12`, the IC50 was 68.9 µM (active). On the same count and under the same terms, the value for `CC1CCC/C(=C\c2ccc(O)cc2)C1=O` (stereo not given) was 22.3 µM (active); that for `COc1ccc(NCc2cc(=O)[nH]c3ccccc23)cc1` was 51.4 µM (active); that for `O=C1CCCC/C1=C\Nc1ccc(O)cc1` was 13.3 µM (active). With `O=C(/C=C/c1ccc(O)c(O)c1)NC(=O)c1ccccc1O`, the IC50 was 21.9 µM (active). The same measure, in the same setting: the value for `CCOC(=O)C1=C(C)Nc2ccc(C)cc2S1` was 79 µM (active). Still for that read-out and setting: to `CC(=O)c1c(Nc2ccc3c(c2)OCCO3)oc(C)cc1=O` belongs 77.3 µM (active). Regarding `COc1ccc2cc(C(=O)Nc3ccc(O)cc3)sc(=O)c2c1OC`, the IC50 is 24.8 µM (active). As for `Cc1cc(C)c2c(c1)NC(C(=O)O)C1CC=CC21` (stereo not given), the “inhibition” value was -0.18% (inactive). Same read-out and setting: the value for `CCOc1c(Cl)cc(CNc2ccc(N3CCCC3)cc2)cc1OC` was -9.27% [at 5 µM] (inactive).

Turning to `CC(=O)Oc1ccc2c(=O)c(Oc3ccccc3)coc2c1OC(C)=O`, the “inhibition” value was 24.6% (inactive). Turning to `COc1cc(CN2CCC(C(=O)NC3CCCC3)CC2)cc(Br)c1O`, the “inhibition” value is 7.21% (inactive). With `COc1ccc(CNCC(=O)Nc2cc(OC)cc(OC)c2)cc1`, the “inhibition” value is 20.6% (inactive). The same measure, in the same setting: the value for `O=S(=O)(/N=S1\CC=CCN1S(=O)(=O)c1ccccc1)c1ccccc1` (stereo not given) was 3.75% (inactive).

For the compound `O=C1/C(=C\c2ccc(Cl)c(Cl)c2)CN(C(=O)CCN2CCOCC2)C/C1=C/c1ccc(Cl)c(Cl)c1`, the “inhibition” value was 1.77% (inactive). As for `COc1cc(/C=N/n2cnnc2)ccc1OC(=O)c1cccnc1`, the “inhibition” value was 8.47% (inactive). On the same count and under the same terms, to `Cc1ccc(NC(=O)CN2CCC(Cc3ccccc3)CC2)cc1S(=O)(=O)N(C)C` belongs 7.91% (inactive). On to `Cc1cccc2sc(NNC(=O)c3cc(=O)c4ccccc4o3)nc12`, for which the concentration for half-maximal inhibition (IC50) is 64.9 µM (active). Turning to `COc1ccc(/C=N/n2c(-c3n[nH]c4c3CCC4)n[nH]c2=S)cc1OC`, the IC50 was 61.5 µM (active). `CCN(CCNCC(O)COc1ccccc1C(C)C)c1cccc(C)c1` (stereo not given): the “inhibition” value was 26% (inactive). For `C[n+]1c(-c2ccccc2)cc2c(=Cc3ccc([N+](=O)[O-])cc3)c3ccccc3n21`, the “inhibition” value is 5.28% (inactive). As for `CN(C)c1ccc(/C=N/O)cc1`, the concentration for half-maximal inhibition (IC50) is 23.9 µM (active). As to `CC(CN1CCN(Cc2ccccc2)CC1)c1ccccc1` (stereo not given), the “inhibition” value was -2.98% (inactive). The same measure, in the same setting: the value for `CCN(CC)CCOCCOc1ccc(Cl)c2ccccc12` was 15% (inactive). Still for that read-out and setting: the value for `CC(=O)Nc1ccc2sn(-c3ccccc3)c(=O)c2c1` was 16.6% (inactive). On to `O=C(O)c1ccccc1NS(=O)(=O)c1ccc(N/N=C/c2ccc(O)c(O)c2)c([N+](=O)[O-])c1`, for which the IC50 is 69.8 µM (active). Regarding `CC1=NOC(=O)/C1=C\c1ccc(-c2ccc(Cl)c(C(=O)O)c2)o1`, the “inhibition” value is 1.02% (inactive). Take `CSc1ccccc1NC(=O)CNCCCN1CCOCC1`: the “inhibition” value was 22.1% (inactive). On the same count and under the same terms, the value for `CC1NC(C)c2c(ccc3ccccc23)O1` (stereo not given) was 20.8% (inactive). With `C=CCn1c(CNc2ccccc2)nnc1SCC(=O)N/N=C/c1ccc(O)cc1O`, the IC50 was 79.7 µM (active). Consider `CC(=O)Nc1ccc(S(=O)(=O)Nc2nc3ccccc3nc2Nc2ccc(C(=O)O)c(O)c2)cc1`, for which the “inhibition” value is 28.3% (inactive). For `O=C(N/N=C/c1ccc(O)c(O)c1)c1cccc(S(=O)(=O)N2CCCCC2)c1`, the IC50 was 72.8 µM (active). `N#CC1=C(S)N(c2ccccc2)C(c2cccs2)NC1=O` (stereo not given): the “inhibition” value is 4.12% (inactive). In the case of `Cc1ccccc1N1C(S)=C(C#N)C(=O)NC12CCCCC2`, the “inhibition” value is 4.18% (inactive).

For the compound `CN1C(=O)C2C(c3ccc(N(C)C)cc3)=NN(Cc3ccccc3)C2C1=O` (stereo not given), the IC50 is 46.5 µM (active). On to `CN=C1S/C(=C\c2ccc(O)c(Br)c2)C(=O)N1C`, for which the concentration for half-maximal inhibition (IC50) is 45.8 µM (active). With `N#Cc1c(Nc2ccc(Cl)cc2)s[nH]c1=O`, the “inhibition” value is 5.36% (inactive). For `O=C(N/N=C/c1ccc(N2CCOCC2)s1)c1ccc(O)cc1`, the IC50 was 25.2 µM (active). The same measure, in the same setting: the value for `Oc1ccc(Cc2ccc(Cl)cc2)c(O)c1` was 78 µM (active); that for `Nc1ccc2nc(-c3ccc(Cl)cc3)[nH]c2c1` was 67.3 µM (active). With `CCn1c(SC(C)C)nnc1-c1cc(-c2ccccc2)sc1N`, the IC50 is 26.7 µM (active). Take `O=S(=O)(c1ccc2ccccc2c1)N1CCN(c2ccc(O)cc2)CC1`: the IC50 was 39.5 µM (active). For the compound `C=CCc1cccc(C=Nc2cc(Br)ccc2O)c1O`, the IC50 is 16.2 µM (active). Turning to `O=C(O)c1ccc(COc2ccccc2C=C2C(=O)c3ccccc3C2=O)cc1`, the “inhibition” value is -2.14% (inactive). For the compound `COC(=O)C(C(=O)OC)C(C)C(C(=O)OC)C(=O)OC`, the “inhibition” value is 4.32% (inactive). The same measure, in the same setting: to `c1ccc(-c2ccccc2OCCOCCN2CCOCC2)cc1` belongs 28% (inactive). `Cc1ccc(NC(=O)C2=C(c3ccccc3)S(=O)(=O)CCS2(=O)=O)cc1`: the “inhibition” value was 3.49% (inactive).

As for `Fc1ccc(CNc2ccc(N3CCN(Cc4ccccc4)CC3)cc2)cc1`, the IC50 was 12.3 µM (active).
